Source: ChEMBL document CHEMBL1961873, “Compounds: GSK PKIS; Assays: Nanosyn kinase panel” (2012)

Columns and labels:
[1] = biological target: Tyrosine-protein kinase receptor UFO (Homo sapiens) (UniProt P30530); conditions: at 1 µM
[2] = biological target: Tyrosine-protein kinase Blk (Homo sapiens) (UniProt P51451); conditions: at 0.1 µM
[3] = biological target: Tyrosine-protein kinase Blk (Homo sapiens) (UniProt P51451); conditions: at 1 µM
[4] = biological target: T1, Cytoplasmic tyrosine-protein kinase BMX (Homo sapiens) (UniProt P51813); conditions: at 0.1 µM
T1 sequence (whole entry): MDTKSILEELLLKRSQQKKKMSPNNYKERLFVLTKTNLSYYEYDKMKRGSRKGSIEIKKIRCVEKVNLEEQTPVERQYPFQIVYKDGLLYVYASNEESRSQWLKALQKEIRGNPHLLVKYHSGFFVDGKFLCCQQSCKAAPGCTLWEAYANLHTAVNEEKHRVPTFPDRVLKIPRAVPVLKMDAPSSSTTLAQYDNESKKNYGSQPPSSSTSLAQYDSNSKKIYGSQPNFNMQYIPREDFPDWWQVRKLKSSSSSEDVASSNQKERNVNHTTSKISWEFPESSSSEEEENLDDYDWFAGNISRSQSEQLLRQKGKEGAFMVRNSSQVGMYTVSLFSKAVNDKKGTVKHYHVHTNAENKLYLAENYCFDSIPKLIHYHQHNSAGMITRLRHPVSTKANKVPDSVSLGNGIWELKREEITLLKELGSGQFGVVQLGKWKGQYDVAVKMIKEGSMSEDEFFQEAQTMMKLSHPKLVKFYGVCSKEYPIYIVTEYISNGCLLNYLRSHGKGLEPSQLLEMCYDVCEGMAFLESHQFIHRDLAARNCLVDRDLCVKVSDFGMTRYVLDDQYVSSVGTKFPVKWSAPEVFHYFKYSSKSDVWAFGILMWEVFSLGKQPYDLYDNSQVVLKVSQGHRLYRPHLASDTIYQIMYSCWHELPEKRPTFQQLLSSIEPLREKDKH

[5] = biological target: T1, Cytoplasmic tyrosine-protein kinase BMX (Homo sapiens); conditions: at 1 µM
[6] = biological target: Protein-tyrosine kinase 6 (Homo sapiens) (UniProt Q13882); conditions: at 0.1 µM
[7] = biological target: Protein-tyrosine kinase 6 (Homo sapiens) (UniProt Q13882); conditions: at 1 µM
[8] = biological target: Tyrosine-protein kinase BTK (Homo sapiens) (UniProt Q06187); conditions: at 0.1 µM
[9] = biological target: Tyrosine-protein kinase BTK (Homo sapiens) (UniProt Q06187); conditions: at 1 µM
[10] = biological target: Tyrosine-protein kinase CSK (Homo sapiens) (UniProt P41240); conditions: at 0.1 µM
[11] = biological target: Tyrosine-protein kinase CSK (Homo sapiens) (UniProt P41240); conditions: at 1 µM
[12] = biological target: T2, Discoidin domain-containing receptor 2 (Homo sapiens) (UniProt Q16832); conditions: at 0.1 µM
T2 sequence (whole entry): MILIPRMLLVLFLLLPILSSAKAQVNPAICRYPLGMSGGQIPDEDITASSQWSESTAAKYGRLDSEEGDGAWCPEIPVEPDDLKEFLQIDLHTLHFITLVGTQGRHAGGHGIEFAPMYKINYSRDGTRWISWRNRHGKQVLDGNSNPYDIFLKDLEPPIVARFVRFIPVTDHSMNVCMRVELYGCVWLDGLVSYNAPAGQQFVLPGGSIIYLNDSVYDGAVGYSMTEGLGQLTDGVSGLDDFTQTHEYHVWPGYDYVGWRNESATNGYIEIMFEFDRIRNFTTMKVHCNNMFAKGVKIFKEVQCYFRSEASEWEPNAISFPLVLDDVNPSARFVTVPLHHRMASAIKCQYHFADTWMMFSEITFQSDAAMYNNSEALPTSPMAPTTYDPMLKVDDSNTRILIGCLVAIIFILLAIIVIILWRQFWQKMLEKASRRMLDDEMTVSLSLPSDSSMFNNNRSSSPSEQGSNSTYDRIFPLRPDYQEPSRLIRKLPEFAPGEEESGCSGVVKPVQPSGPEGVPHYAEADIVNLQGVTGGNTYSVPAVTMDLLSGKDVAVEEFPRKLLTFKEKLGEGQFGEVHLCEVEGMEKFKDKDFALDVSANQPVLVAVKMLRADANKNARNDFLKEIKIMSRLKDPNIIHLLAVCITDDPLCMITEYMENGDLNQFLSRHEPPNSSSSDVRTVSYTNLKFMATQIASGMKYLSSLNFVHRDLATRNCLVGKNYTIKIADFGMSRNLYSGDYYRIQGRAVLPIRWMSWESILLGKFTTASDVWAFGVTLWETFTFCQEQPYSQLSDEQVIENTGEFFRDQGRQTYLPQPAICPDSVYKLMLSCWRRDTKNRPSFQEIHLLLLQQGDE

[13] = biological target: T2, Discoidin domain-containing receptor 2 (Homo sapiens); conditions: at 1 µM
[14] = biological target: Epidermal growth factor receptor (Homo sapiens) (UniProt P00533); conditions: at 0.1 µM
[15] = biological target: Epidermal growth factor receptor (Homo sapiens) (UniProt P00533); conditions: at 1 µM
[16] = tested on: Epidermal growth factor receptor (Homo sapiens), P00533 [L858R]; conditions: at 0.1 µM
[17] = tested on: Epidermal growth factor receptor (Homo sapiens), P00533 [L858R]; conditions: at 1 µM
[18] = tested on: Epidermal growth factor receptor (Homo sapiens), P00533 [L861Q]; conditions: at 0.1 µM
[19] = tested on: Epidermal growth factor receptor (Homo sapiens), P00533 [L861Q]; conditions: at 1 µM
[20] = tested on: Epidermal growth factor receptor (Homo sapiens), P00533 [T790M]; conditions: at 0.1 µM
Chain of Epidermal growth factor receptor (Homo sapiens), P00533 [T790M] (P00533 whole entry T790M): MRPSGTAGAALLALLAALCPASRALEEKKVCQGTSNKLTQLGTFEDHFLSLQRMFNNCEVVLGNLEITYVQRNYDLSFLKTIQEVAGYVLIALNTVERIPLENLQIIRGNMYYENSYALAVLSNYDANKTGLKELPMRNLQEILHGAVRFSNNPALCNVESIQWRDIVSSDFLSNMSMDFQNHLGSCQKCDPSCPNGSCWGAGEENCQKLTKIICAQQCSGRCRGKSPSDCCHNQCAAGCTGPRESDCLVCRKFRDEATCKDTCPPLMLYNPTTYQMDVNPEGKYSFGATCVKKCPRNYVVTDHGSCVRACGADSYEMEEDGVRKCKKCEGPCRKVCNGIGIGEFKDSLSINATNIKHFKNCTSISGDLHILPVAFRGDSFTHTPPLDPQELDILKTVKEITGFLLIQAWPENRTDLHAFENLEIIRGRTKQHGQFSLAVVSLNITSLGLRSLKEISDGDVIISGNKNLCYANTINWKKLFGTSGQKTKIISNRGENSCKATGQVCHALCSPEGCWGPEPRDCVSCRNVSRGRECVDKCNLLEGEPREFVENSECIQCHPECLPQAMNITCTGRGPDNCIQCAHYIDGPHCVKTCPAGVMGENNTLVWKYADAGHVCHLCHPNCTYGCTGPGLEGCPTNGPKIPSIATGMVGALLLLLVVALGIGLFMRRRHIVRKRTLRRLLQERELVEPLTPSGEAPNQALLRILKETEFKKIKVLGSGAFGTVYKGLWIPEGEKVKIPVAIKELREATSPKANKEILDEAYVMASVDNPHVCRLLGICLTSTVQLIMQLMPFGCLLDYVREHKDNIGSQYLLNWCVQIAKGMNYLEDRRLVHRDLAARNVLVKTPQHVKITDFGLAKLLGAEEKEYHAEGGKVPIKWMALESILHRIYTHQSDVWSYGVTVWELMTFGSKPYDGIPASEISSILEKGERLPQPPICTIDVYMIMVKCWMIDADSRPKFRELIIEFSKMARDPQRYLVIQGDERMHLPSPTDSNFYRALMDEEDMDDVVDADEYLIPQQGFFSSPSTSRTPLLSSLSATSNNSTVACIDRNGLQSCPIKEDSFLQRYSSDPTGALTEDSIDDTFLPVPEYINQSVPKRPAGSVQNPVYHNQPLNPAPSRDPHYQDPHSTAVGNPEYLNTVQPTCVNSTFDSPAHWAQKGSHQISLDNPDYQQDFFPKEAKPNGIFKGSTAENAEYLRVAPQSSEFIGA

Chain of Epidermal growth factor receptor (Homo sapiens), P00533 [L861Q] (P00533 whole entry L861Q): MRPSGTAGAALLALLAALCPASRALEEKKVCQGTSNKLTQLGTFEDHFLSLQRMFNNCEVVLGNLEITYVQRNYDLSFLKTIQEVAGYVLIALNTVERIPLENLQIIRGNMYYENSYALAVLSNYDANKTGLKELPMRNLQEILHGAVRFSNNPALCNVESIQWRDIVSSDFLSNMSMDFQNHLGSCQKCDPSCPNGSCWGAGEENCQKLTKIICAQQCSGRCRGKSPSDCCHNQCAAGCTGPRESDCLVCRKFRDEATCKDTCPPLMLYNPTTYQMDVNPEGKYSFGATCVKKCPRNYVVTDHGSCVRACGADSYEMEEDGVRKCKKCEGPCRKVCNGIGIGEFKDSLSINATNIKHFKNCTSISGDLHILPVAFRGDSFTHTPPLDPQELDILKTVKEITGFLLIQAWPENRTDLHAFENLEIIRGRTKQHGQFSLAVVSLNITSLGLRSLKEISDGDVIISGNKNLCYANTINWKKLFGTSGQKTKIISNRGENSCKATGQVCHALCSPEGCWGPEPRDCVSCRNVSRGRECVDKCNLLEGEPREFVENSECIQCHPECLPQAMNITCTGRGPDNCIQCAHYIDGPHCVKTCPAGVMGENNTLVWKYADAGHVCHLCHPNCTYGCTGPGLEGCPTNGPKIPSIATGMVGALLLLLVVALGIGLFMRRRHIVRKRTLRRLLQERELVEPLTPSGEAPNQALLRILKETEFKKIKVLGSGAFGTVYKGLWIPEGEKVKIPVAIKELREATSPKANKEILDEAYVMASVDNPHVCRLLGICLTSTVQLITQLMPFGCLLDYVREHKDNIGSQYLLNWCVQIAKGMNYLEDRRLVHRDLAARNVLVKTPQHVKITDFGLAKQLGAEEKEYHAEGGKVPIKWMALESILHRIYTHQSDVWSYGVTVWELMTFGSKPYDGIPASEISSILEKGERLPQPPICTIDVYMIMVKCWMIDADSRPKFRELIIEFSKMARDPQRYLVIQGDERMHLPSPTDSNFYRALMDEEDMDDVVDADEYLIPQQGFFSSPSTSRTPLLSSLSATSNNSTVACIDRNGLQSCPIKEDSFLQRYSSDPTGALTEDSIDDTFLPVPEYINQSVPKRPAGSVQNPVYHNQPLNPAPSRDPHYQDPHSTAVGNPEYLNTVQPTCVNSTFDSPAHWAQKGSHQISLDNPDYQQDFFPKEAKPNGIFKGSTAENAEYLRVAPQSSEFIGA
Chain of Tyrosine-protein kinase BTK (Homo sapiens) (Q06187 whole entry): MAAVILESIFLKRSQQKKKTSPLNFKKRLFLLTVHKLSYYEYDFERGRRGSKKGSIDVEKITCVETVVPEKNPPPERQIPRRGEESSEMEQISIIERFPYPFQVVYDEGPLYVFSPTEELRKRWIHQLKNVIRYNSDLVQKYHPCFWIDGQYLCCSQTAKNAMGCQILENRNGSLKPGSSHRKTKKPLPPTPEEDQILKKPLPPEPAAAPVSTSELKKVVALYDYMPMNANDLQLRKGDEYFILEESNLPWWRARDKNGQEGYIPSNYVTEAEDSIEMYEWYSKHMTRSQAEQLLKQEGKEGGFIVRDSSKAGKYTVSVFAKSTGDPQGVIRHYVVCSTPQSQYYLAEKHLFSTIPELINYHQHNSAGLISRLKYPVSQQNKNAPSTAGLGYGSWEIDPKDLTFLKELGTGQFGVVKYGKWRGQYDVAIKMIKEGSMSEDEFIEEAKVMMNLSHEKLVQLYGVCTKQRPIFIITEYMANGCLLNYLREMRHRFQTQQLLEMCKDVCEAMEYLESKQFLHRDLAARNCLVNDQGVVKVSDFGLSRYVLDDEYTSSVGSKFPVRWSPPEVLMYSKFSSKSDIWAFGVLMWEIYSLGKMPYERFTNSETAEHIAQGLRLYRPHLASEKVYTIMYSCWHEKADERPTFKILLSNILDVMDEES
Chain of Tyrosine-protein kinase Blk (Homo sapiens) (P51451 2-505 limits assumed): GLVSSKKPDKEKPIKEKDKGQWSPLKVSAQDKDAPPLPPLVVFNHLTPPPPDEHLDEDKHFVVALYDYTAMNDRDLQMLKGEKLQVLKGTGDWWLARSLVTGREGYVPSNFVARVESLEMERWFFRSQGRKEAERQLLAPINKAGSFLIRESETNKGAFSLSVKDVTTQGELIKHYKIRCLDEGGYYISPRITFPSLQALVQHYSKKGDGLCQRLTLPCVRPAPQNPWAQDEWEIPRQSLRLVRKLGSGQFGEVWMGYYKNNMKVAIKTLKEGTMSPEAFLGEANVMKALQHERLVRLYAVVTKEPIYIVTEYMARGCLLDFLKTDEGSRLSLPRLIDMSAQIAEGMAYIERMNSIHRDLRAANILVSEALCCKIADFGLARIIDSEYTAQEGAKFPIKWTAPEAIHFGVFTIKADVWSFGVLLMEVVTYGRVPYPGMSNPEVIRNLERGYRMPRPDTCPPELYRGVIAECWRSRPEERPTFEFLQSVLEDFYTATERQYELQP
Chain of Epidermal growth factor receptor (Homo sapiens), P00533 [L858R] (P00533 whole entry L858R): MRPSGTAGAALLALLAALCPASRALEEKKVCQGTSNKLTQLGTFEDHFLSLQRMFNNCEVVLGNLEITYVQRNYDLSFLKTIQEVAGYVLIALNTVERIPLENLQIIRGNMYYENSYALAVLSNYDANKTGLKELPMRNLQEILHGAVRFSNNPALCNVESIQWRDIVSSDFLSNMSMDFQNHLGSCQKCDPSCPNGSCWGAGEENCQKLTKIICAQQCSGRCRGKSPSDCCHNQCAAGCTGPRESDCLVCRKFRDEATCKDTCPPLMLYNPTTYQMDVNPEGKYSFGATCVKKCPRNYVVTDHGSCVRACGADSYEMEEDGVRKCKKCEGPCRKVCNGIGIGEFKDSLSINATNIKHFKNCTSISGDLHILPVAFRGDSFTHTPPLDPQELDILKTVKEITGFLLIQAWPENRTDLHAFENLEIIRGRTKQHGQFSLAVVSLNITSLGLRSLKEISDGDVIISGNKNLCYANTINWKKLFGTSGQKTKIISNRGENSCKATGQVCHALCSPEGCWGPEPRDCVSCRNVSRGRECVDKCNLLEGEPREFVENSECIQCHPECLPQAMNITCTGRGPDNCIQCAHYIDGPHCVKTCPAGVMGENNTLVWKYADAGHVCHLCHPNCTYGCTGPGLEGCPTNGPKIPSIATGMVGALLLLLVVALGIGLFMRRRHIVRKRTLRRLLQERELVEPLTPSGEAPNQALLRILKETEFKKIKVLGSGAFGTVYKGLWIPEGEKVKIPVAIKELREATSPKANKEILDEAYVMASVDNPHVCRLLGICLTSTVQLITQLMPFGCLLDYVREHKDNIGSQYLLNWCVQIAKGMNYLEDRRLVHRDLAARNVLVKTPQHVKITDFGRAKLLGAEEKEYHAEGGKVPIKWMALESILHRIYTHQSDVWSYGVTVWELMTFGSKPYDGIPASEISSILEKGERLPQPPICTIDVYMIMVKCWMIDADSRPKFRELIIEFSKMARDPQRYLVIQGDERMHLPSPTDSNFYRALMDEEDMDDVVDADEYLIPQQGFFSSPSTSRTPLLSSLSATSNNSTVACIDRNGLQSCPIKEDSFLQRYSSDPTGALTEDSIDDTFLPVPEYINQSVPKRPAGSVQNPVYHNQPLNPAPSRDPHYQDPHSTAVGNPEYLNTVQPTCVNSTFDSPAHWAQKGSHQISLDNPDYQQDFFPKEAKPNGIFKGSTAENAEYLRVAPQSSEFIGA

SMILES	inhibition [1] [%]	inhibition [2] [%]	inhibition [3] [%]	inhibition [4] [%]	inhibition [5] [%]	inhibition [6] [%]	inhibition [7] [%]	inhibition [8] [%]	inhibition [9] [%]	inhibition [10] [%]	inhibition [11] [%]	inhibition [12] [%]	inhibition [13] [%]	inhibition [14] [%]	inhibition [15] [%]	inhibition [16] [%]	inhibition [17] [%]	inhibition [18] [%]	inhibition [19] [%]	inhibition [20] [%]
Fc1ccc(-c2cc(-c3c[nH]nc3-c3ccccn3)ccn2)cc1	-8.99	2.97	2.43	-2.56	3.99	5.01	7.81	0.31	-1.93	5.1	6.45	1.07	1.14	0.04	1.67	3.93	8.78	4	7.94	3.06
Fc1ccc(-c2nn3ncccc3c2-c2ccnc(Nc3ccc4c(c3)OCCO4)n2)cc1	-5.61	14.4	71.2	15	49.4	17.1	67.8	-1.09	5.26	3.81	12.4	37.2	82.5	59.5	82.1	88.3	98.4	63.6	89.5	15.3
CCn1c(-c2nonc2N)nc2c(C#CC(C)(C)O)nc(OC[C@H](N)c3ccccc3)cc21	-3	3.73	2.85	3.88	5.18	2.66	2.72	0.09	0.56	-1.53	2.13	1.12	1.65	2.01	13.4	1.93	1.86	-0.13	2.36	1.22
COc1ccc(CNC(=O)c2ccc(-c3cc(-c4nnc(C)o4)ccc3C)cc2)cc1	2.74	2.54	0.87	-0.31	0.63	0.56	4.1	0.04	2.36	3.65	6.32	4.36	4.67	2.84	4.15	0.12	8.38	1.79	7.03	1.31
Cc1ccc2c(-c3ccnc(Nc4ccccc4)n3)c(-c3ccc(F)cc3)nn2n1	-3.51	6.22	49	3.36	42.7	15.2	63.4	2.84	6.06	3.99	14.5	31.2	83.3	47.1	78.4	85.8	97.4	51.8	87.8	8.63
CNC(=O)c1cc(-c2ccc(F)cc2)cc(-c2ccc(S(=O)(=O)N3CCCC3)cc2)c1N	-4.04	2.16	2.11	2.06	2.39	1.87	1.57	-1.58	-0.59	-0.99	2.28	1.09	1.38	5.94	6.92	0.45	5.35	2.56	4.86	0.67
c1ccc(COc2ccc(Nc3ncnc4ccc(-c5ccco5)cc34)cc2)cc1	2.06	1.56	3.68	-1	2.02	1.6	2.35	0.63	1.73	0.39	1.89	0.26	1.14	64.3	86.1	9.89	39.4	22.1	36.1	1.47
Cc1cccc(Nc2ncc(-c3ccccc3)o2)c1	-3.9	3.13	6.39	4.13	6.25	2.06	0.15	0.69	1.31	1.12	0.89	0.22	0.44	2.11	2.82	0.79	2.98	-0.45	1.8	0.73
CCCN(CCS(C)(=O)=O)Cc1ccc(-c2ccc3ncnc(Nc4ccc(OCc5cccc(F)c5)c(Cl)c4)c3c2)o1	-0.23	1.35	4	0.94	3.89	4.08	7.54	-0.01	0.03	1.98	5.5	1.06	1.68	77.6	78.4	53.4	95	53	88.2	2.23
CCOc1ccc2c(-c3ccnc(Nc4cccc(C(F)(F)F)c4)n3)cnn2n1	-0.78	2.21	3.22	3.34	1.94	-0.32	0.97	0.07	1.18	1.57	1.6	4.46	6.02	0.09	1.97	0.87	-1.72	1.44	-0.42	-0.02
COc1cc(/C=N/Nc2ncnc3[nH]ncc23)ccc1O	-3.87	9.75	59.7	2.08	32.4	5.52	30.3	1.57	7.64	7.17	24.9	1.42	2.31	2.77	8.71	4.32	7.89	2.91	4.72	1.39
CCCN1CCC(c2ccc(Nc3nc(Nc4cc(F)ccc4C(N)=O)c4cc[nH]c4n3)c(OC)c2)CC1	66	3.5	8.52	3.68	6.36	13.5	64.8	-1.53	-1.71	1.38	6.03	0.6	3.39	8.69	40.3	5.44	46.4	6.31	28.4	30.4
COc1cc2ncn(-c3cc(OCc4ccccc4C(F)(F)F)c(C(=O)N(C)C)s3)c2cc1OC	1.68	0.87	7.34	3.03	3.07	-0.28	-0.8	-1.28	-0.85	-1.4	0.02	0.21	-0.91	0.21	0.03	-1.55	-0.64	-1.32	-1.92	-1.33
O=S(=O)(CCNCc1ccc(-c2ccc3ncnc(Nc4ccc(OCc5cccc(F)c5)c(Cl)c4)c3c2)o1)c1ccccc1	-5.93	2.67	6.67	5.7	6.77	6.2	6.15	-0.83	1.59	7.31	6.6	5.04	6.18	65.3	83.3	32.6	79.5	39.2	78.2	2.92
CN1CCC(n2cnc(-c3ccc(F)cc3)c2-c2ccnc(Nc3ccccc3)n2)CC1	-1.45	2.74	7.18	6.66	5.4	2.56	13.2	-0.86	1.25	5.97	6.08	-0.08	0.85	9.04	46.6	37	84.8	9.58	51.3	1.19
CN(C)CCOc1ccc(-c2nc(-c3ccncc3)c(-c3ccc4c(c3)CC/C4=N\O)[nH]2)cc1	-4.92	2.07	6.18	2.12	3.36	4.89	12.4	0.76	1.19	6.25	2.75	1.41	0.64	2.89	2.4	5	9.64	2.57	8.13	2.18
NC(=O)c1sc(-n2cnc3ccc(C(F)(F)F)cc32)cc1OCc1ccccc1Br	-3.8	2.51	3.45	1.05	2.91	3.76	5.16	-0.59	-2.44	4.79	4.85	1.6	0.21	0	-1.55	1.72	4.51	4.73	1.73	2.11
